This passage reports inhibition results from PubChem BioAssay.

Calls of active or inactive are those of the source. No rule for the calls is given here.

The inhibition is the share of the control response that was lost under treatment.

In the assay the target is Pantothenate synthetase (Mycobacterium tuberculosis (strain ATCC 25618 / H37Rv)) (UniProt P9WIL5). Put plainly: Recombinant Mtb pantothenate synthetase (PanC) inhibitors, coupled enzyme, confirmatory (AID 375).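 Also: 0% = full reaction with vehicle and 100% = no enzyme background.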 The settings on record: coupled enzyme assay; at 10 µM, hits give high values.
Sequence of Pantothenate synthetase (Mycobacterium tuberculosis (strain ATCC 25618 / H37Rv)) (P9WIL5 whole entry, looked up): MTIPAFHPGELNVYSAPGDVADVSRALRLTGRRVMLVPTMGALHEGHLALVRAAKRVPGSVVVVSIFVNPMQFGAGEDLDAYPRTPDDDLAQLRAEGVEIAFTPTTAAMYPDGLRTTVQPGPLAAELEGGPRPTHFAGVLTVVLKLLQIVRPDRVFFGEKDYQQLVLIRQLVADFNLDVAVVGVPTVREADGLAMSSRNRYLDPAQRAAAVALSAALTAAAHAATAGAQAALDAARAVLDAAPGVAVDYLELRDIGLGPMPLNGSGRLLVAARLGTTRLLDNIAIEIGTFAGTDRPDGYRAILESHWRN
`Cn1cccc1Cc1nnc(SCC(=O)Nc2ccc(F)cc2F)n1-c1ccc(F)cc1`: the inhibition was 4% (inactive).
Consider `COc1ccc(-n2c(SCC(N)=O)nc3sc4c(c3c2=O)CCN(C)C4)cc1`, for which the inhibition is 0% (inactive).
In the case of `CNC(=O)CSc1nnc(-c2cc(C)cc(C)c2)o1` it was 7% (inactive); in that of `O=C(O)CSC1CC(=O)N(c2ccc(Cl)c(Cl)c2)C1=O` (stereo not drawn), 0% (inactive).
The figure for `Cc1ccc(-n2ncc3c(N4CCCC(C)C4)ncnc32)c(C)c1` (stereo not drawn) is 5% (inactive); for `COc1ccc(Cl)cc1S(=O)(=O)n1cnc2ccccc21` it is 1% (inactive); for `CCc1nnc2c3cnn(-c4ccccc4)c3ncn12` it is 0% (inactive).
In the case of `O=C(NCc1ccco1)C1CCN(c2ccc(N3CCOCC3)nn2)CC1`, the inhibition is 0% (inactive).
Take `CC(C)[N+]1(C)[C@@H]2CC[C@H]1CC(OC(=O)C(CO)c1ccccc1)C2` (stereo partly drawn): the inhibition was 0% (inactive).
The figure for `O=S(=O)(NCc1cccnc1)c1cccc2nsnc12` is 12% (inactive).
On to `Cc1nc(NS(=O)(=O)c2ccccc2)sc1NC(=O)OC(C)C`, for which the inhibition is 0% (inactive).
Take `CCS(=O)(=O)c1nc2ccccc2n1CC(=O)N1CCCCC1`: the inhibition is 6% (inactive).
Consider `O=C(CN1C(=O)c2cccc3cccc1c23)Nc1ccccc1C(=O)NCc1ccco1`, for which the inhibition was 0% (inactive).
With `COc1ccc(C2c3c(-c4ccccc4O)n[nH]c3C(=O)N2CCc2ccc(OC)c(OC)c2)cc1` (stereo not drawn), the inhibition was 0% (inactive).
For the molecule `CCn1c(SCC(=O)Nc2ccc(C(=O)OC)cc2)nnc1-c1cccs1`, the inhibition is 3% (inactive).
Take `C[C@@H]1CCC[C@H](C)N1NC(=O)c1ccc(Cl)c(S(N)(=O)=O)c1`: the inhibition is 0% (inactive).
In the case of `CCOC(=O)N1CCC(NC(=O)Cn2ncc3c4ccccc4n(C)c3c2=O)CC1` it was 5% (inactive).
Consider `CCOC(=O)CSc1nc2sc(C)c(C)c2c(=O)n1C`, for which the inhibition was 0% (inactive).
As to `O=c1oc2ccccc2n1CCn1c2ccccc2c2nc3ccccc3nc21`, the inhibition is 0% (inactive).
Regarding `Cc1nn(Cc2ccccc2)c(C)c1NC(=O)c1cc(-c2ccco2)on1`, the inhibition was 3% (inactive).
`COc1ccccc1-c1nnc2sc(-c3ccc(N(C)C)cc3)nn12`: the inhibition was 5% (inactive).
As to `CCN1CCN(S(=O)(=O)Cc2ccccc2)CC1`, the inhibition was 0% (inactive).
On to `CCOC(=O)c1ccccc1NC(=O)c1ccc(NS(C)(=O)=O)cc1`, for which the inhibition is 0% (inactive).
